A short description of assay [1]: Cell Viability - BJ (AID 421).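 Further: potency means the concentration at half of the fitted maximal effect; cells exposed to compound for 40 hours at 37 °C before readout.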 Particulars: BJ fibroblast viability, qHTS. In a few lines: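 Quantitative HTS: ATP depletion in BJ cells after 40 hr compound exposure in complete culture medium, detected with CellTiter-Glo; AC50 from standard Hill fits.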
Background: In qHTS, concentration-response curves come from the screen itself.

Assay [2] is described as follows: Cell Viability - Jurkat (AID 426;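 active means dose-dependent loss of cell ATP signal giving a full or clear fitted curve, ranked by lower potency value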; further: potency means the concentration at half of the fitted maximal effect). The conditions noted are these: qHTS. In a few lines: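 Jurkat (clone E6-1, human T-cell leukemia) cells, 5000/well in complete medium, were exposed to compound for 40 hr at 37 °C. Viability was read as intracellular ATP by CellTiter-Glo luminescence; AC50 came from Hill fits of concentration-response data.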
Assay [3] in a line: Cell Viability - Hek293 (AID 427;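 active means compounds whose dose-response curve shows a full or clear partial loss of cell viability, called from curve shape rather than a numeric limit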;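 further: potency means the concentration at half of the fitted maximal effect; cells exposed to compound for 40 hours at 37 °C before reading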). Particulars: qHTS. In a few lines:
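AC50 values derive from Hill-modelled concentration-response of ATP-based luminescence, normalized between DMSO-only and 100 uM tamoxifen controls. Cells were exposed in complete culture medium for 40 hr at 37 °C before detection.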

Assay [4] can be described thus: Cell Viability - HepG2 (AID 433).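 Further: potency means the concentration at half of the fitted maximal effect; potency for ATP loss meaning cytotoxicity.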 The conditions noted are these: qHTS. In outline:
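Cytotoxicity is scored as loss of intracellular ATP in HepG2 cells exposed to compounds for 40 h. Concentration-response curves, normalized to DMSO and 100 uM tamoxifen, give AC50 values.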

Assay [5] is described as follows: Cell Viability - SK-N-SH (AID 435).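 Further: potency means the concentration at half of the fitted maximal effect; compound exposure lasted 40 h at 37 °C.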 The conditions noted are these: SK-N-SH neuroblastoma cell viability qHTS. In outline: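 Cells seeded at 1500 per well and incubated 5 hr at 37 °C. Compound added, then 40 hr at 37 °C. CellTiter-Glo added, 20 min at room temperature, luminescence read.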
Assay [6] concerns the target Mitogen-activated protein kinase 10 (Mus musculus) (UniProt Q61831). The experiment in a line: JNK3 AlphaScreen Assay (AID 530; active means well fitted curve in either direction with a large enough effect, not every such curve was filed as active;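 further: kinase came from lysate of stimulated human HepG2 cells; signal reports phosphorylation of biotinylated GST-cJun 1-79 at Ser73 with 10 µM ATP; on the % scale 0 is the no-effect control and ±100 the full control effect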). Particulars: JNK3 lysate, c-Jun phosphorylation; series mostly up to 57.1 µM. In outline: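 Room-temperature AlphaScreen kinase assay; pre-activated HepG2 lysate as JNK3 source, biotin-GST-cJun(1-79) substrate, 10 uM ATP, compound 15 min preincubation.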

A short description of assay [7]: Cell Viability - N2a (AID 540; active means well fitted curve in the direction sought with a large enough effect; an effect the other way counts as inactive or inconclusive;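 further: plate controls were DMSO alone for no effect and tamoxifen control for full effect; nearly all actives have a fitted effect of over 45% in size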). Particulars: N2a mouse neuroblastoma cell viability; activity change, negative = cytotoxicity: at 92.2 µM (top of the series). In a few lines: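 Mouse neuroblastoma N2a cells (1500/well) were preincubated 5 hr at 37 °C, then exposed to compounds for 40 hr at 37 °C in complete medium. Viability was read as intracellular ATP by CellTiter-Glo luminescence; AC50 from Hill fits.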

Assay [8] in a line: Cell Viability - NIH 3T3 (AID 541; active means well fitted curve in the direction sought with a large enough effect; an effect the other way counts as inactive or inconclusive;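 further: plate controls were DMSO alone for no effect and tamoxifen positive control for full effect; nearly all actives have a fitted effect of over 25% in size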). The conditions noted are these: NIH 3T3 cell viability, qHTS; series mostly up to 92.2 µM. In a few lines:
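NIH 3T3 mouse embryo fibroblasts (1000 cells/well) were plated in complete medium and treated with compound for 40 hr at 37 °C. Viability was read as intracellular ATP by CellTiter-Glo luminescence; AC50 values came from Hill-equation fits of concentration-response data.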

Assay [9] in a line: Cell Viability - HUV-EC-C (AID 542; active means well fitted curve in the direction sought with a large enough effect; an effect the other way counts as inactive or inconclusive; further: on the % scale 0 is the no-effect control and ±100 the full control effect; nearly all actives have a fitted effect of over 35% in size). The conditions noted are these: HUV-EC-C endothelial cell viability, qHTS; series mostly up to 92.2 µM. In a few lines:
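HUV-EC-C normal human vascular endothelial cells, 1000 cells/well, pre-incubated 5 hr at 37 °C, then exposed to compounds for 40 hr at 37 °C in complete medium. Viability measured as intracellular ATP by CellTiter-Glo luminescence; AC50 from Hill fits.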

The nature of assay [10]: Cell Viability - H-4-II-E (AID 543; active means well fitted curve in the direction sought with a large enough effect; an effect the other way counts as inactive or inconclusive; further: on the % scale 0 is the no-effect control and ±100 the full control effect; nearly all actives have a fitted effect of over 35% in size). The conditions noted are these: H-4-II-E rat hepatoma viability; series mostly up to 92.2 µM. In a few lines: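 Rat hepatoma H-4-II-E cells (1500/well) were plated, incubated 5 hr at 37 °C, then exposed to compounds for 40 hr at 37 °C. Cellular ATP was read by CellTiter-Glo luminescence; AC50 came from Hill-equation fits of concentration-response data.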

The nature of assay [11]: Cell Viability - SH-SY5Y (AID 544; active means well fitted curve in the direction sought with a large enough effect; an effect the other way counts as inactive or inconclusive; further: nearly all actives have a fitted effect of over 55% in size). The conditions noted are these: SH-SY5Y neuroblastoma cell viability; series mostly up to 92.2 µM. In a few lines:
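Human neuroblastoma SH-SY5Y cells (1500/well) in complete medium were exposed to compounds for 40 hr at 37 °C; intracellular ATP was then quantified by CellTiter-Glo luminescence after 20 min at room temperature. AC50 came from Hill-equation concentration-response fits.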

A short description of assay [12]: Cell Viability - Renal Proximal Tubule (AID 545; active means well fitted curve in the direction sought with a large enough effect; an effect the other way counts as inactive or inconclusive; further: nearly all actives have a fitted effect of over 40% in size). The conditions noted are these: renal proximal tubule cells viability; series mostly up to 91.7 µM. In a few lines:
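Cytotoxicity is scored as a concentration-dependent drop in cellular ATP in primary rat renal proximal tubule cells exposed for 40 hr. AC50 derives from Hill modelling.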

Assay [13] is described as follows: Cell Viability - Mesenchymal (AID 546; active means well fitted curve in the direction sought with a large enough effect; an effect the other way counts as inactive or inconclusive;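 further: cells exposed to compound for 40 hours before reading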). The conditions noted are these: mesenchymal cells viability, qHTS; series mostly up to 91.7 µM. In a few lines:
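AC50 values reflect the drop in intracellular ATP in a human kidney mesenchymal line derived from normal glomeruli. Treatment lasts 40 hr at 37 °C in complete medium, and the signal comes from CellTiter-Glo luminescence.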

Assay [14] can be described thus: Cellular Toxicity (caspase-3) HepG2 (AID 654; active means well fitted curve in the direction sought with a large enough effect; an effect the other way counts as inactive or inconclusive;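 further: cells exposed to compound for 16 hours before reading; 0% = DMSO alone and 100% = caspase signal from 100 µM tamoxifen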). The conditions noted are these: HepG2 caspase-3 activation, luminescence, 0% = DMSO only, 100% = tamoxifen; series mostly up to 92.2 µM. In a few lines: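 HepG2 cells (1500/well) in complete medium were treated with compounds for 16 hr at 37 °C. Caspase-3/7 activity was then read as luminescence from peptide-aminoluciferin cleavage. AC50 came from Hill fits, normalized to DMSO and 100 uM tamoxifen.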

Assay [15] deals with Cytochrome P450 1A2 (Homo sapiens) (UniProt P05177). Kind of assay: p450-cyp1a2 (AID 410). Further: potency means the concentration at half of the fitted maximal effect.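 On activity change, negative = inhibition: -100% = full effect of reference inhibitor.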 Particulars: recombinant CYP1A2, luciferin-ME demethylation, luminescence; series mostly up to 57 µM. In outline: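 Human CYP1A2 (20nM) demethylated Luciferin-ME at its Km (100uM) in 100mM KPO4. After 10 min compound preincubation, NADPH regeneration ran the reaction 60 min at room temperature. Luciferin was read by luminescence, normalized to 57 uM furafylline.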
Cytochrome P450 1A2 (Homo sapiens), sequence (P05177 whole entry, looked up): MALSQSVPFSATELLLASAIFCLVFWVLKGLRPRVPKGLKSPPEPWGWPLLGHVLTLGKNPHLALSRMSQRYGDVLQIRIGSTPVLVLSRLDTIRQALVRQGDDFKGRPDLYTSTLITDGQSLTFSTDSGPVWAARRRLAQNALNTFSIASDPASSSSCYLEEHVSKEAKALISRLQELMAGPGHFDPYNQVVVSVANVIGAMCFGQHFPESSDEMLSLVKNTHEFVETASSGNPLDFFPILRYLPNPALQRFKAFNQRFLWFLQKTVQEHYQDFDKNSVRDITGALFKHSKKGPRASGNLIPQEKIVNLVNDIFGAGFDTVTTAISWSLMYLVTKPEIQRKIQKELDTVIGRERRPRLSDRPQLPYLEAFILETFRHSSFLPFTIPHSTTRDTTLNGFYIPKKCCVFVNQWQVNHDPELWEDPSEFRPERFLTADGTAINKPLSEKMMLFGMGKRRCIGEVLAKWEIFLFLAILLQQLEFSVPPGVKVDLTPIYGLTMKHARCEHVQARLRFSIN

Assay [16] can be described thus: Stat Signaling Pathway (AID 446; active means well fitted curve in either direction with a large enough effect, not every such curve was filed as active;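 further: ME-180 cervical cancer cells given 40 pM IL-6 alongside compound; SIE-controlled beta-lactamase reporter measured as 460/530 nm FRET emission ratio; on the % scale 0 is the no-effect control and ±100 the full control effect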). The conditions noted are these: ME-180 (cervical carcinoma) SIE beta-lactamase reporter, IL-6 stimulated, 5 h. In outline: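 IL-6/STAT signaling read in ME-180 cells via an SIE beta-lactamase reporter. Stimulus was 40 pM IL-6 (its AC50) for 5 hrs, so both activation and inhibition register.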
Assay [17] concerns the target Glucocorticoid receptor (Homo sapiens) (UniProt P04150). The experiment in a line: GR-GFP Redistribution (AID 450;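 active means compounds whose dose series gives a full or clear partial fitted curve of increased nuclear translocation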; further: potency means the concentration at half of the fitted maximal effect). Particulars: U2OS GR-GFP nuclear translocation, laser cytometry, 2 h.
The target is the same in assay [18]. The experiment in a line: GR-EFC Redistribution (AID 451). Further: potency means the concentration at half of the fitted maximal effect. The conditions noted are these: CHO-K1 GR-EFC translocation, beta-gal luminescence, 2 h. In outline: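 Translocation of GR-ED fusion to nuclear EA restores b-gal, read by luminescence after 1 h room-temperature detection. Engineered CHO-K1 biosensor cells, 1,000/well, exposed 2 h at 37 C to titrations up to 46 uM final.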

The target of assay [19] is 3',5'-cyclic-AMP phosphodiesterase 4B (Homo sapiens) (UniProt Q07343). The experiment in a line: qHTS Assay for Inhibitors of PDE-IV (AID 607; active means well fitted activation curve with a large enough effect in the main read-out, with a control signal flat, not every such curve was filed as active; further: % of control where 0% means no effect). The conditions noted are these: HEK293 ACTOne CNG channel cells, membrane potential fluorescence; series mostly up to 22.9 µM. In outline:
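Live HEK293 cells with a modified cyclic nucleotide-gated (CNG) channel report intracellular cAMP via membrane-potential dye fluorescence (ex 535/em 590 nm). Endogenous PDE-IV was targeted. Compounds were tested at up to 22.9 uM final; RO 20-1724 100 uM served as control.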

Assay [20] is described as follows: NFAT Signaling Pathway (AID 444; active means well fitted curve in either direction with a large enough effect, not every such curve was filed as active;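 further: carbachol stimulus at about its EC50 of 1 µM final; on the % scale 0 is the no-effect control and ±100 the full control effect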). The conditions noted are these: Jurkat NFAT-bla M1, carbachol, beta-lactamase ratio, 5 h. In a few lines:
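Read-out: CCF4 FRET ratio (460 nm/530 nm) after 1 h RT dye loading, used for %activity and AC50 from titration series. Cells: Jurkat NFAT-β-lactamase/M1 line, treated with compound plus 1 uM carbachol for 5 h, 37 °C.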

Several values for one entry are separate records, joined by “and”; a condition that tells them apart may be missing. Equal entries are not always repeated. Records with an inconclusive call do not appear. Where a structure was tested more than once in an assay, its records may differ in their call. Activity calls are given as the source filed them. Unless noted, the call rests on the fitted dose curve.

Glucocorticoid receptor (Homo sapiens), sequence (P04150 whole entry, looked up, the tested form may be a part): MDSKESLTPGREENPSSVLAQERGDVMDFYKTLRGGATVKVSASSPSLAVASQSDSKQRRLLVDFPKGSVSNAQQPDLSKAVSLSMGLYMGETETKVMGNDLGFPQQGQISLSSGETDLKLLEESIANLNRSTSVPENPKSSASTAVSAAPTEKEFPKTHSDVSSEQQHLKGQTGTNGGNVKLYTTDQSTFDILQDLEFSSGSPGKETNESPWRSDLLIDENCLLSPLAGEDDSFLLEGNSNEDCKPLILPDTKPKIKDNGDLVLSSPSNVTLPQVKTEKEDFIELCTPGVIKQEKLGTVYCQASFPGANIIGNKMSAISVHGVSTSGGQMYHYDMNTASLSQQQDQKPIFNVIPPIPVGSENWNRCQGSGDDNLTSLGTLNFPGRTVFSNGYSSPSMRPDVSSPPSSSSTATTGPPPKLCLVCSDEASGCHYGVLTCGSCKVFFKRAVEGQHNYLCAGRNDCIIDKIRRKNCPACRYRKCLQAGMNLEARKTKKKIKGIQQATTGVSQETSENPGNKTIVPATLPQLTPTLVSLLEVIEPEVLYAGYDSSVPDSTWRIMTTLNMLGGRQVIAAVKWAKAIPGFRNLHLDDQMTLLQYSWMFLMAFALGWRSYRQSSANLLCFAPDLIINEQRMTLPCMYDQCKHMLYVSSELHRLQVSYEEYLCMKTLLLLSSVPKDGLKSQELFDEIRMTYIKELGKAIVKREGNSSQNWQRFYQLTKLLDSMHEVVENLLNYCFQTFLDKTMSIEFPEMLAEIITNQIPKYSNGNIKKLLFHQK
3',5'-cyclic-AMP phosphodiesterase 4B (Homo sapiens), sequence (Q07343 whole entry, looked up): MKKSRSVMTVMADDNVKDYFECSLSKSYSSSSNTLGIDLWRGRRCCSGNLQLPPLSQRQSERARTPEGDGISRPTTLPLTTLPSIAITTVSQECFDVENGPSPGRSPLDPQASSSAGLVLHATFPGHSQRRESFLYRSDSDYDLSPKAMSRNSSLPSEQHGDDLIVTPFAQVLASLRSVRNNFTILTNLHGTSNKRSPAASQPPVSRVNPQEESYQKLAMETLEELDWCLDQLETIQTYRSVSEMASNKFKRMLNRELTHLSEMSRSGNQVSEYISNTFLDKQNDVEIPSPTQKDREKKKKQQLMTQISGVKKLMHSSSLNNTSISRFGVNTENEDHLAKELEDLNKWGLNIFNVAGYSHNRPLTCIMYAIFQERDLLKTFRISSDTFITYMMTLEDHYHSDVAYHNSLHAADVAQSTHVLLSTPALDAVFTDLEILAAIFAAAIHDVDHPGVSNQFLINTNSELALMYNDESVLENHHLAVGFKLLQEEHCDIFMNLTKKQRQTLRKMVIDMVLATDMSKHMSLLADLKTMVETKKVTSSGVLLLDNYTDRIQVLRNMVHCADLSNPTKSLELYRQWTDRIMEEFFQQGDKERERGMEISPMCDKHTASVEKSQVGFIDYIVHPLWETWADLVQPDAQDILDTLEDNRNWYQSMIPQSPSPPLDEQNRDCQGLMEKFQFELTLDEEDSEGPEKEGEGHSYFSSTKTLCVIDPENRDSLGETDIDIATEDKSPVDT

In the case of `C=CC(=O)NCNC(=O)C=C`, the Potency in assay [1], in assay [2], in assay [3], in assay [4] and in [5] was > 92 µM (inactive) each time. The compound was called inactive in [6] and in [14]. Also, the activity change, negative = cytotoxicity in assay [7] was 2.37% (inactive). Also, the Potency entry in assay [8], in assay [9], in assay [10], in [11], in assay [12] and in [13] was “inactive” throughout.

`Clc1cnc(Oc2ccc(Oc3ncc(Cl)cc3Cl)cc2)c(Cl)c1`: the Potency entry in assay [15] and in assay [19] was “inactive” each time. Further, the activity, negative = inhibition in assay [16] (at 38 µM (top of the series)) is 1.75% (inactive). Also, the Potency in assay [17] and in assay [18] was > 46 µM (inactive) in each case.

Consider `O=C(O)Cc1cnc[nH]1`, for which the Potency entry in assay [15] and in [19] was “inactive” each time. Also, the activity change, negative = inhibition in [20] (at 38 µM (top of the series)) was -2.43% (inactive). The activity, negative = inhibition in assay [16] (at 38 µM (top of the series)) is -3.06% (inactive). The Potency in [17] and in assay [18] was > 46 µM (inactive) in each case.

As to `O=c1cccc2n1CC1CNC[C@H]2C1`, the Potency entry was “inactive and 31.6 µM (active)” in [15]; > 20.6 µM (inactive) and > 46 µM (inactive) in assay [17]; > 46 µM (inactive) in assay [18]. Also, the activity change, negative = inhibition in assay [20] (at 17.2 µM (top of the series)) is -12.9% (inactive). Moreover, in [16] (at 17.2 µM (top of the series)), the activity, negative = inhibition is 6.88% (inactive). Further, the Potency entry in [19] is “inactive”.

`NCc1cc(=O)[nH]o1`: the Potency result in [15] and in [19] was “inactive” in each case. Further, in assay [20] (at 38 µM (top of the series)), the activity change, negative = inhibition is 7.89% (inactive). For the same compound, the activity, negative = inhibition in [16] (at 38 µM (top of the series)) is -1.4% (inactive). In addition, the Potency in [17] and in assay [18] was > 46 µM (inactive) in each case.

As for `COc1ccc2c(c[n+](C)c3c4cc5c(cc4ccc23)OCO5)c1OC`, the values for the Potency in assay [15] and in [18] were 10 µM (active) and > 46 µM (inactive), respectively. The Potency result in assay [19] is “inactive”.

With `C[C@]12N[C@H](Cc3ccccc31)c1ccccc12`, the Potency result in assay [15] and in assay [19] was “inactive” in each case. For the same compound, the activity change, negative = inhibition in assay [20] (at 38 µM (top of the series)) is -11.3% (inactive) and -3.27% (inactive). Further, the activity, negative = inhibition in assay [16] (at 38 µM (top of the series)) is 16.1% (inactive) and 6.66% (inactive).

Turning to `CC[C@@]1(O)C(=O)OCc2c1cc1n(c2=O)Cc2cc3ccccc3nc2-1`, the Potency was 7.94 µM (active) and 2.51 µM (active) and 1.58 µM (active) in [15]; > 46 µM (inactive) and > 20.6 µM (inactive) in assay [17]; > 46 µM (inactive) and > 20.6 µM (inactive) in assay [18]. Also, the activity change, negative = inhibition in assay [20] (at 17.2 µM (top of the series)) was -85.5% (active); in [20] (at 38 µM (top of the series)) it was -97% (active). For the same compound, the activity, negative = inhibition is -95.6% (active) in assay [16] (at 17.2 µM (top of the series)) and 42.7% (active) in assay [16] (at 38 µM (top of the series)). Also, in assay [19], the Potency result was “inactive”.

For the compound `CNCCc1c[nH]c2ccc(O)cc12`, the Potency entry in [15] and in assay [19] was “inactive” throughout. Moreover, the activity change, negative = inhibition in [20] (at 38 µM (top of the series)) was 12.8% (inactive). In assay [16] (at 38 µM (top of the series)), the activity, negative = inhibition is -2.52% (inactive). In addition, the Potency in assay [17] and in assay [18] was > 46 µM (inactive) each time.

For the compound `c1ccc2sc(C3(N4CCCCC4)CCCCC3)cc2c1`, the Potency entry in assay [15] and in assay [19] was “inactive” each time. Further, the activity, negative = inhibition in assay [16] (at 38 µM (top of the series)) was -24.8% (inactive). In addition, the Potency in [17] and in assay [18] was > 46 µM (inactive) in each case. Moreover, in [6], the compound was classed as inactive.

Take `COc1ccc(C(=O)c2c(C)n(CCN3CCOCC3)c3cc(I)ccc23)cc1`: the Potency in assay [15] is 15.8 µM (active); in assay [17], > 46 µM (inactive); in assay [18] it was > 46 µM (inactive).

For the origin of these results see PubChem BioAssay (NCATS).
